Consider eight compounds from PubChem BioAssay.

A short description of assay [1]: optical density shifts of acrAB sulA E. coli – strain DRC41, OD650, 48 h, E. coli filamentation inducer project, primary screen (AID 1152).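 Also: E. coli MC1000 strain DRC41 lacking acrAB efflux pump and sulA.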 The note with it: higher = more signal, called active from +8 up or from −8 down.
Assay [2] can be described thus: probe aLefty1 binding on compound microarray – biochemical, small-molecule microarray, 635/667 nm fluorescence, primary screen (AID 1153).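 Also: score merges spot fluorescence with signal-to-noise ratio from the scanned slide images.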 The note with it: higher = more signal.
A short description of assay [3]: plasmodial surface anion channel blockers, osmotic lysis – cell-based, P. falciparum Indochina, OD700, 1 h, primary screen (AID 1154). To be noted: P. falciparum Indochina infected RBC osmotic lysis, higher = more signal, called active from +8 up or from −8 down.
Assay [4] in a line: plasmodial surface anion channel blockers, osmotic lysis – cell-based, P. falciparum Indochina, OD700, 2 h, primary screen (AID 1155).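 Also: lysis reports solute entry through the parasite surface anion channel PSAC.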 The note with it: P. falciparum Indochina infected erythrocytes, higher = more signal, called active from +8 up or from −8 down.
Assay [5] can be described thus: changes in parasitized red cell lysis, either direction – P. falciparum Indochina, OD700, 3 h, PSAC antagonist project, primary screen (AID 1156). To be noted: P. falciparum-infected erythrocytes, osmotic lysis, higher = more signal, called active from +8 up or from −8 down.
A short description of assay [6]: plasmodial surface anion channel blockers, osmotic lysis – cell-based, P. falciparum Indochina, OD700, 18 h, primary screen (AID 1157). To be noted: P. falciparum Indochina infected erythrocytes, osmotic lysis OD700, 18 h; higher = more signal, called active from +8 up or from −8 down.
Assay [7] can be described thus: S6 kinase pathway phospho-S6 level changes – cell-based, A549, cytoblot, luminescence, serum-stimulated, primary screen (AID 1158).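 Also: serum-stimulated A549 lung adenocarcinoma cells; signal is phosphorylated S6 detected by cytoblot immunostaining with HRP secondary.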 The note with it: 5 h, higher = more signal.
Assay [8] has as its target NADPH oxidase 2 (Homo sapiens) (UniProt P04839). Put plainly: compounds shifting NOX2 Amplex Red fluorescence – cell-based, HEK293-NOX2, PMA-stimulated, NOX inhibitor project, primary screen (AID 1159). Also: test concentration not given here. The note with it: 45 min, higher = more signal, called active from +8 up or from −8 down.
Assay [9] concerns the target NADPH oxidase 4 (Homo sapiens) (UniProt Q9NPH5). The experiment in a line: compounds shifting NOX4 Amplex Red fluorescence – cell-based, HEK293-NOX4, tetracycline-induced, NOX inhibitor project, primary screen (AID 1160). To be noted: HEK293-NOX4, Amplex Red H2O2 fluorescence, 45 min; higher = more signal, called active from +8 up or from −8 down.
The target of assay [10] is NADPH oxidase 5 (Homo sapiens) (UniProt Q96PH1). The experiment in a line: compounds shifting NOX5 Amplex Red fluorescence – cell-based, HEK293-NOX5, NOX inhibitor project, primary screen (AID 1161). The note with it: HEK293-NOX5, ionomycin, 45 min, higher = more signal.
Sequence of NADPH oxidase 5 (Homo sapiens) (Q96PH1 whole entry, looked up): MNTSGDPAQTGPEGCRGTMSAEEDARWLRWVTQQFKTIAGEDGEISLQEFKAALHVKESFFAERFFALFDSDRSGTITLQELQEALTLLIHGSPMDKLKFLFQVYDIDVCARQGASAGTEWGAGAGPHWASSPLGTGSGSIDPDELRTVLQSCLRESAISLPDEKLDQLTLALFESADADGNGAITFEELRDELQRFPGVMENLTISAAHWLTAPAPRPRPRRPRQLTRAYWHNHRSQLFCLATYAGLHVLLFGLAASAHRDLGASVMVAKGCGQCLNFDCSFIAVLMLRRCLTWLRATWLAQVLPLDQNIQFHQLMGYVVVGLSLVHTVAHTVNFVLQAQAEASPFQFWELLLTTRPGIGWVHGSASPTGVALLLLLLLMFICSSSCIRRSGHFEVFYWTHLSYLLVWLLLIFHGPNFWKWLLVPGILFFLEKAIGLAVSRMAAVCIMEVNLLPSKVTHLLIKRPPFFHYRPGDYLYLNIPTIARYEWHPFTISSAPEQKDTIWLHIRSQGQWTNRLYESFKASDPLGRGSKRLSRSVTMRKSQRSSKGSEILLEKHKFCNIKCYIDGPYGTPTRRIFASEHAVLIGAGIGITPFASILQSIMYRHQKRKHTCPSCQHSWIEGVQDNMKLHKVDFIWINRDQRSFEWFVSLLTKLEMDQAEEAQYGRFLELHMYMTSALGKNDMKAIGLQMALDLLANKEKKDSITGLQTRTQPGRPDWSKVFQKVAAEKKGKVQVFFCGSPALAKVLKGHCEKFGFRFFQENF

Where “and” joins values, the source holds several entries; their conditions need not be identical. Equal entries are not always repeated. Calls of active or inactive are those of the source.

Sequence of NADPH oxidase 2 (Homo sapiens) (P04839 whole entry, looked up): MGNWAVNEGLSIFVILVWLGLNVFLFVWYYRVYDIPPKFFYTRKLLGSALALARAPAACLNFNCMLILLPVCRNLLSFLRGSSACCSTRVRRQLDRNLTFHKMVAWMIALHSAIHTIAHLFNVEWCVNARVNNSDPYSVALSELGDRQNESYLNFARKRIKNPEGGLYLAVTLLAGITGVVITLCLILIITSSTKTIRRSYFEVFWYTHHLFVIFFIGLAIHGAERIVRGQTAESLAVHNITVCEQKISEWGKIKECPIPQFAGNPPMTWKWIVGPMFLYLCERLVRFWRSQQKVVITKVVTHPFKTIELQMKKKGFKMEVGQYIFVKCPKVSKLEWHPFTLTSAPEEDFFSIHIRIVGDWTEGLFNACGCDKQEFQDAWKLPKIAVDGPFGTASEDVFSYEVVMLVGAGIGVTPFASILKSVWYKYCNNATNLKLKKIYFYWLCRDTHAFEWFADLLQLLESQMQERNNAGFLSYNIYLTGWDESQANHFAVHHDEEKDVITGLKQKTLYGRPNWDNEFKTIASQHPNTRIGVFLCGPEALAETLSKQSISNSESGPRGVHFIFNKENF
Sequence of NADPH oxidase 4 (Homo sapiens) (Q9NPH5 whole entry, looked up): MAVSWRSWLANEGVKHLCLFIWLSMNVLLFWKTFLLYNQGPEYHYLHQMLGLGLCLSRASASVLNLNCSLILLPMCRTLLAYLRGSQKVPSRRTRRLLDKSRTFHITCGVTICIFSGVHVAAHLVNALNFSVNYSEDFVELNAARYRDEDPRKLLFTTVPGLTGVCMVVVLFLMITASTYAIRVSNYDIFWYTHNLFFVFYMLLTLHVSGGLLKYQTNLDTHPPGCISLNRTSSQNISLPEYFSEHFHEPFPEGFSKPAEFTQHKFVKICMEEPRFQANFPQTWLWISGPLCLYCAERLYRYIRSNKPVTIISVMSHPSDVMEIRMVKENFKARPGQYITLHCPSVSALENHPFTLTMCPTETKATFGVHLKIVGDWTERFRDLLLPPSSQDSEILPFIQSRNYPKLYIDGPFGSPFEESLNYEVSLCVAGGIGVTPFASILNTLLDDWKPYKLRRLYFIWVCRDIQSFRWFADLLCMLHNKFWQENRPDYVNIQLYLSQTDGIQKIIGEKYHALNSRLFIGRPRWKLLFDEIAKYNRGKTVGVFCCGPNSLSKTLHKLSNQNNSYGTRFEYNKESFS

Regarding `C=CCN(C(=O)C(c1cccs1)N(C(=O)/C=C\C(=O)O)C(C)(C)CO)c1ccc(OC)cc1` (stereo not given), the z-score is 3.97 (inactive) and 3.23 (inactive) in assay [1]; 0.292 (inactive) and 3.92 (inactive) in assay [3]; -0.775 (inactive) and -0.466 (inactive) in assay [4]; 0.029 (inactive) and -0.675 (inactive) in assay [5]; -1.05 (inactive) and -1.12 (inactive) in assay [6]; 1.97 and 1.04 in assay [7]. Further, the z-score in assay [8] is 0.0253 (inactive) and -0.0835 (inactive); in [9], -0.464 (inactive) and -0.814 (inactive); in assay [10], -0.126 and 0.853. Moreover, the composite z-score in assay [2] was -0.0722 and 0.121.

As to `C[N+](C)(C)CCCCCCNC(=O)[C@H]1C[C@H]2C(=O)N[C@@H](CCCC[N+](C)(C)C)C(=O)N2[C@H]1c1ccc(O)cc1`, the z-score in assay [1] was 0.167 (inactive) and 0.234 (inactive); in assay [3], 0.453 (inactive) and 0.892 (inactive); in assay [4], -1.12 (inactive) and 0.591 (inactive); in [5] it was -1.11 (inactive) and -2.09 (inactive); in assay [6], -1.46 (inactive) and 0.0065 (inactive); in assay [7], 0.0304 and -0.109. Further, the z-score was -1.5 (inactive) and 0.235 (inactive) in assay [8]; -0.479 (inactive) and 0.249 (inactive) in assay [9]; -3.22 and 0.0348 in assay [10]. In [2], the composite z-score was -0.0523 and -0.127.

`C=CCN(C(=O)C1N(C(C)(C)CO)C(=O)C2C(C(=O)O)C3C=CC21O3)c1ccc(OC)cc1` (stereo not given): the z-score in assay [1] was 2.14 (inactive) and 0.776 (inactive); in assay [3], 2.3 (inactive) and -0.0606 (inactive); in assay [4] it was -0.613 (inactive) and -0.0765 (inactive); in [5], -1.82 (inactive) and 0.228 (inactive); in assay [6] it was -0.646 (inactive) and -0.183 (inactive); in assay [7] it was 0.228 and -0.0837. Also, the z-score in assay [8] was 0.833 (inactive) and -0.0915 (inactive); in assay [9], -2.16 (inactive) and -2.56 (inactive); in assay [10] it was 0.782 and -1.03. For the same compound, the composite z-score in [2] is -0.0544 and -0.333.

For `C[N+](C)(C)CCCCNC(=O)[C@@H]1C[C@@H]2C(=O)N[C@@H](CCCC[N+](C)(C)C)C(=O)N2[C@@H]1c1cccc(OCCO)c1`, the z-score in [1] was 0.185 (inactive) and 0.394 (inactive); in assay [3], 1.5 (inactive) and 1.02 (inactive); in assay [4] it was 0.77 (inactive) and -0.108 (inactive); in assay [5], -1.61 (inactive) and -1.45 (inactive); in assay [6], 0.252 (inactive) and -0.0932 (inactive); in assay [7], -0.519 and -0.437. Also, the z-score in assay [8] is -2.1 (inactive) and -1.99 (inactive); in [9], -2.58 (inactive) and -1.13 (inactive); in assay [10], -1.28 and -0.837. In assay [2], the composite z-score was -0.144 and 0.167.

On to `C=CCN(C(=O)C(c1cccs1)N(C(=O)/C=C\C(=O)O)c1ccc(CCO)cc1)c1ccc(OC)cc1` (stereo not given), for which the z-score was 2.16 (inactive) and 0.76 (inactive) in [1]; 1.73 (inactive) and -1.02 (inactive) in assay [3]; 0.0371 (inactive) and -0.3 (inactive) in [4]; -0.0439 (inactive) and 0.347 (inactive) in assay [5]; 0.454 (inactive) and -0.0131 (inactive) in [6]; 0.749 and 0.862 in assay [7]. For the same compound, the z-score in [8] was -0.147 (inactive) and -0.268 (inactive); in assay [9] it was -0.649 (inactive) and -1.34 (inactive); in [10], 0.137 and -0.261. Also, the composite z-score in [2] is -0.0186 and -0.229.

Consider `O=c1n(-c2ccccc2)c(=O)n2n1CC[C@@H]1C(=NOC[C@@H](O)COCc3ccco3)[C@H]3O[C@H]3[C@@H](O)[C@@H]12`, for which the z-score was -1.09 (inactive) and -0.282 (inactive) in assay [1]; 1.17 (inactive) and 0.288 (inactive) in assay [3]; -0.603 (inactive) and 0.191 (inactive) in [4]; 1.74 (inactive) and 0.238 (inactive) in assay [5]; -2.3 (inactive) and 0.0983 (inactive) in [6]; 0.473 and -0.975 in [7]. Further, the z-score is 1.06 (inactive) and 0.176 (inactive) in [8]; 0.113 (inactive) and -2.01 (inactive) in [9]; 1.33 and -0.41 in assay [10]. In addition, the composite z-score in [2] was -0.0464 and -0.0626.

As to `COC(=O)C1=C2N(Cc3ccccc3)C(C)=C(C(=O)OC)[C@@H](c3ccccc3)N2C(=O)[C@](O)(C(=O)OC)C1`, the z-score was 0.33 (inactive) and -0.579 (inactive) in assay [1]; 1.6 (inactive) and 0.553 (inactive) in assay [3]; 1.02 (inactive) and 0.676 (inactive) in assay [4]; 0.878 (inactive) and -0.159 (inactive) in [5]; 0.468 (inactive) and 0.318 (inactive) in assay [6]; -0.482 and -0.524 in assay [7]. Also, the z-score was 0.258 (inactive) and 0.184 (inactive) in assay [8]; 0.64 (inactive) and 0.0139 (inactive) in assay [9]; 0.932 and 0.724 in assay [10]. For the same compound, the composite z-score in [2] was -0.0694 and -0.189.

Regarding `CO[C@H]1COC(=O)[C@H](C)NC(=O)CC=C[C@@H](C)[C@H](OC)COC(=O)CC=C[C@@H]1C`, the z-score in [1] is 0.343 (inactive); in assay [3] it was -0.0029 (inactive); in assay [4], 0.147 (inactive); in assay [5], 0.597 (inactive); in assay [6], -0.0165 (inactive); in [7] it was -0.248. Also, the z-score was 1.45 (inactive) in [8], -1.65 (inactive) in assay [9] and -0.796 in assay [10]. Also, in assay [2], the composite z-score was -0.149.
